Screening data (PubChem)
TCR act: activators of T cell receptors; AID 504894; Potency, µM (series often up to 9.22 µM), without a hit: at the top dose activation of IL-2 secretion, usual class: activators; primary human leukocytes, anti-CD3, IL-2 HTRF, 48 h; 330,000 tested, under 10 active; further: % of control where 0% means no effect
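48 hr co-incubation of compounds, a-CD3 beads and primary human leukocytes; IL-2 quantified homogeneously by HTRF with anti-IL-2 K and d2 conjugates.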
FEN1 inh: inhibitors of human flap endonuclease 1; AID 588795; Potency, µM (doses to about 114 µM), inactives show at the top dose activity change, negative = inhibition, most hits filed as inhibitors; Recombinant FEN1 flap cleavage, fluorescence, 15 min; actives 0.35% (n = 390,000); further: potency means the concentration at half of the fitted maximal effect; on the % scale 0 is the no-effect control and ±100 the full control effect; nearly all actives have a fitted effect of over 65% in size
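In this screen, 50 nM flap DNA substrate was added to 10 nM FEN1 pretreated with compound for 15 min at room temperature; cleavage was followed with reads at 0 and 15 min, and Hill fitting gave concentration–response parameters.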
VDR inh: inhibitors of human vitamin D receptor | Potency, µM, without a hit: max response, negative = inhibition, actives largely listed as inhibitors | actives 0.93% (n = 400,000) | P11473 | VDR-SRC2-3 peptide fluorescence polarization, 2 h; further: potency means the concentration at half of the fitted maximal effect; on the % scale 0 is the no-effect control and ±100 the full control effect
Target sequence (P11473 whole entry, looked up): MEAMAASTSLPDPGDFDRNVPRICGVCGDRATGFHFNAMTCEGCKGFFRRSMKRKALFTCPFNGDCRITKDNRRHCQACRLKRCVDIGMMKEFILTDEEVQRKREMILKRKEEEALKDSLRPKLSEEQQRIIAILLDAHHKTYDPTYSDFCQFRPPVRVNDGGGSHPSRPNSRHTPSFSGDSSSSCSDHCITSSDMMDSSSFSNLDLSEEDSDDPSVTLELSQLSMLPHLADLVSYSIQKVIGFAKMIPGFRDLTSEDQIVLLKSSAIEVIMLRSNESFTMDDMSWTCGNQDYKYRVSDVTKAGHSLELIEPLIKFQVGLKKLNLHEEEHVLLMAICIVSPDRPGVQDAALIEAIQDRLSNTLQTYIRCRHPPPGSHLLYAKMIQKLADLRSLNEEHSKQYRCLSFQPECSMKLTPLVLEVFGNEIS
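Inhibition of the VDR/SRC2-3 peptide interaction is quantified by fluorescence polarization. Compounds (23 nl, pintool) incubate with the reagents for 2 hours at ambient room temperature.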
PLK1 PBD inh: blocks phosphopeptide binding to human PLK1 polo-box domain; AID 720504; Potency, µM, for the others: max response, negative = inhibition, actives largely listed as inhibitors; Plk1 PBD binding of FITC phosphopeptide, fluorescence polarization; actives 2.8% (n = 360,000); further: potency means the concentration at half of the fitted maximal effect; series mostly up to about 57 µM; on the % scale 0 is the no-effect control and ±100 the full control effect; nearly all actives have a fitted effect of over 65% in size
PI5P4K alpha inh: PI5P4K alpha (human) kinase inhibition. P48426. PI5P4Kalpha enzyme, ADP-Glo luminescence, 60 min; stronger effect = lower value. max response, %. actives 1.2% (n = 330,000). AID 652105; active means max response of -50% or lower; inconclusive means between -30% and -50%; inactive means -30% or higher; further: value at the top dose of about 77 µM; on the % scale 0 is the no-effect control and ±100 the full control effect
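Compounds were pin-transferred onto PI5P4Kalpha and substrate in HEPES pH 7.4 buffer with EGTA, CHAPS and 5% DMSO. ATP (5 microM final) started the reaction, which ran 60 minutes at room temperature before ADP-Glo detection.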
WRN helicase inh: WRN helicase (human) inhibition; Q14191; WRN helicase unwinding, fluorescent forked duplex, kinetic; Potency, µM (top dose mostly 114 µM), without a hit: top-dose activity change, negative = inhibition, actives largely listed as inhibitors; actives 0.46% (n = 360,000); AID 651768; further: potency means the concentration at half of the fitted maximal effect; on the % scale 0 is the no-effect control and ±100 the full control effect; nearly all actives have a fitted effect of over 55% in size
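Primary qHTS, 1536-well format. 20 nM WRN + compound, 15 min RT; start with 100 nM forked fluorophore/quencher duplex, 2 mM ATP (final); kinetic read ex 525/em 598 nm.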
An asterisk follows results filed as active; ? = inconclusive; . = no result shown; [ ] = another dose, or the depositor's remark. Sampled rows, rich in hits. Any-hit rate of the full collection: about 3.7%. Unless noted, the call rests on the fitted dose curve; in most records, active means well fitted curve in the direction sought with a large enough effect; inconclusive means small, poorly fitted or top-dose-only effect, or another doubt; inactive means no such curve, though single readings can be large; an effect the other way counts as inactive or inconclusive.

SMILES	TCR act	FEN1 inh	VDR inh	PLK1 PBD inh	PI5P4K alpha inh	WRN helicase inh
Brc1cccc[n+]1Cc1ccccc1C[n+]1ccccc1Br	.	-12%	.	.	.	.
Cc1ccccc1NCC(=O)N/N=C/c1c[nH]c2ccccc12	-4%	-14%	-2%	30µM*	15	0%
COc1cc2c(cc1OC)C(COc1ccccc1OC)N(C(=O)CC(C)C)CC2 (centres undefined)	.	-19%	-12%	.	.	.
Nc1ccccc1SC/C=C/CSc1ccccc1N	-1%	-11%	-23%	12µM*	6	-11%
CC1=Nc2ccccc2/C1=C(/C)c1c(C)[nH]c2ccccc12	.	-14%	.	.	.	.
COc1cccc(-c2cnc3c(NC=O)cc(-c4cccc(C(=O)N(C)C)c4)cn23)c1	.	.	.	?	?	2%[57.1 µM]
Cc1cc(NS(=O)(=O)c2ccc(NC(=O)/C=C/c3ccccc3)cc2)nc(C)n1	7%	9%	-9%	4%	3	-13%
O=C(COc1ccccc1[N+](=O)[O-])Nc1cccc(C(=O)Nc2ccccc2C(=O)O)c1	3%	?	-4%	-26%	-63*	-19%
CCOC(=O)c1c(NC(=O)c2noc(C)c2[N+](=O)[O-])sc(C(C)=O)c1C	-4%	3%	-13%	24µM*	?	-12%
O=C(CCCn1c(SCC(=O)c2ccc(O)c(O)c2)nc2ccccc2c1=O)NCC1CCCO1 (centres undefined)	9%	-22%	14%	-7%	.	22µM*
O=C1CCCC2=C1C(c1ccc(O)c(O)c1)Nc1ccc3ccccc3c12 (centres undefined)	-2%	-8%	3%	-15%	?	-20%
COc1ccc(C2=CC3=C(Br)C(=O)C(C)(OC(=O)C4CCCC4)C(=O)C3=CO2)cc1 (centres undefined)	6%	?	?	24µM*	-68*	?
O=C(C[n+]1cccc2cc(Cl)ccc21)c1cccc([N+](=O)[O-])c1	.	-21%	.	.	.	.
COc1cccc(C2/C(=C(\O)c3ccc4c(c3)OCCO4)C(=O)C(=O)N2CCCn2ccnc2)c1 (centres undefined)	1%	-3%	?	27µM*	-8	-4%
C=CCOc1c(Cl)cc(CNc2ccc(N(C)C)cc2)cc1OC	17%	-15%	2.2µM*	-9%	.	-9%
O=c1c2cc([N+](=O)[O-])ccc2sn1-c1ccccc1	.	.	.	2.7µM*	-100*	4%
CC(=O)N(C(C)=O)c1ncnc2c1c(-c1ccc(Cl)cc1)nn2C(C)(C)C	-8%	10%	50µM*	-7%	-8	2%
Cc1cccc(OCC(=O)Nc2ccccc2C(=O)OCc2cc(=O)n3nc(C)sc3n2)c1	.	-10%	1%	.	.	.
Cc1c(OCC(=O)NC(Cc2ccc(Cl)cc2)C(=O)O)ccc2c(-c3ccccc3)cc(=O)oc12 (centres undefined)	3%	?	-11%	67µM*	1	-4%
CCC(=O)Nc1ccc2oc(-c3cccc(C)c3)nc2c1	5%	-3%	?	3µM*	?	-9%
C=C1C(=O)C=C2CN(C(=O)c3ccccc3)[C@@](Cc3ccc(F)cc3)(C(=O)OC)[C@@H]12	2%	-23%	?	17µM*	-77*	-8%
COc1cc(NC(=O)c2ccnc(N)c2)cc(C(=O)Nc2cccc(C(F)(F)F)c2)c1	-2%	?	3%	4%	1	5%[11.6 µM]
Nc1cccc(S(=O)(=O)N2CCOCC2)c1	.	16%	-9%	.	.	.
COc1ccc2c(c1)C(=O)[C@H](OC(=O)NCCc1ccc(OC)c(OC)c1)[C@@H](c1ccc(OC)c(Br)c1)O2	.	.	-2%	.	.	.
Cc1cccc(NC(=O)COc2ccc(/C=C\c3[nH]c(=O)[nH]c(=O)c3[N+](=O)[O-])cc2)c1	-6%	45µM*	?	?	-57*	?
SMILES	TCR act	FEN1 inh	VDR inh	PLK1 PBD inh	PI5P4K alpha inh	WRN helicase inh
Cc1ccc(NC(=O)C(=O)NCC2CCCO2)cc1 (centres undefined)	1%	2%	5%	-12%	0	3%
FC(F)(F)c1cc(NC(=S)Nc2ccc3ccccc3c2)cc(C(F)(F)F)c1	.	.	-19%	.	.	.
CC(CCC(=O)O)C1CCC2C3CC[C@H]4CC(O)CC[C@@]4(C)C3C=C[C@]12C (some centres undefined)	.	.	28µM*	.	.	.
O=C(Nc1ccccc1)c1cccc(S(=O)(=O)Nc2cccc(F)c2)c1	.	16%	10%	.	.	.
CCOc1ccc(N2CC(C)Cn3c2nc2c3c(=O)n(CC(=O)O)c(=O)n2C)cc1 (centres undefined)	.	-8%	4%	.	.	.
CCOC(=O)CN1C(=O)S/C(=C\c2ccc(-c3cccc(C(=O)O)c3C)o2)C1=O	-8%	5%	13%	-7%	-17	-3%[11.6 µM]
COc1cccc2cc3c(=O)n(-c4ccccc4)nc-3oc12	4%	-2%	-25%	30µM*	-11	-1%
Cc1ccccc1CSc1cn(CCNC(=O)c2cccs2)c2ccccc12	.	-6%	1%	.	.	.
O=C(O)c1cc(-c2ccc(/C=N/NC(=S)Nc3ccccc3)o2)ccc1Cl	-24%	-19%	-14%	?	-72*	?
CCCCCCOc1ccc(CC(=O)O)cc1	.	7%	.	.	.	.
CCOCCc1nnc(NC(=O)c2cccc(F)c2)s1	4%	1%	-6%	27µM*	2	3%
COc1ccc(-c2nnc(Nc3nc4c(OC)cccc4s3)o2)c(OC)c1	-9%[46.1 µM]	?	-12%	-18%	.	-29%
Cc1ccc(NC(=O)CSc2nnc(-c3ccco3)c(-c3ccco3)n2)cc1	-1%	?	?	27µM*	-75*	40µM*
CCOC(=O)c1c[nH]c2c(Cl)c(Cl)ccc2c1=O	.	3%	-13%	27µM*	-1	-1%
Cc1ccc(C)c(NC(=O)C2(C)CCN2C(=O)C(C)C)c1 (centres undefined)	.	.	.	-9%	1	1%
Cc1cccc(CNc2nc(-c3c(C)noc3C)nc3ccccc23)c1	.	.	0%	.	.	.
